# Test results published in PubChem BioAssay AID651812 (National Center for Advancing Translational Sciences (NCATS), 2012).
# About 650 (31%) of roughly 2,100 compounds were called active. Not shown: some 16% with an inconclusive outcome. This is one part of the list. A number with no mark means an inactive call. The call rests on the fitted dose curve; in most records, active means well fitted inhibition curve with a large enough effect; inconclusive means small, poorly fitted or top-dose-only effect; inactive means flat fitted curve, though single readings scatter.
# Test: qHTS for inhibitors of Vif-A3G interactions: Cherry picks; further: nearly all actives have a fitted effect of over 80% in size; on activity, negative = fluorescence increase: % of control where 0% means no effect
# Conditions: HeLa A3G-eYFP + Vif (tagged APOBEC3G with the HIV-1 protein that degrades it), 24 h; Potency: eYFP fluorescence increase; series mostly up to 36.9 µM; activity, negative = fluorescence increase: at the top concentration
# How it was run: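 HeLa cells stably expressing A3G-eYFP and Vif, cultured overnight then exposed to compounds at several concentrations for 24 hours at 37 C, 5% CO2; cellular yellow fluorescence (488 nm ex, 500-530 nm em) imaged on Acumen, MG132 positive control.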
# Potency means the concentration at half of the fitted maximal effect.
Compound,Potency,"activity, negative = fluorescence increase"
CCOc1ccc(NC(=O)N2CC=C(c3c[nH]c4ccccc34)CC2)cc1,–,-14.2% [at 46.1 µM]
Cc1cc(C)cc(Oc2nc(C(F)(F)F)nc3ccccc23)c1,–,-7.3%
O=C(O)c1ccc(NS(=O)(=O)c2cccc(C(=O)Nc3ccccc3[N+](=O)[O-])c2)cc1,–,-3.19%
COc1cc(/C=N/NC(=O)c2cc(-c3c(C)nn(-c4ccccc4)c3C)n[nH]2)ccc1O,–,-8.18%
COCCNC(=S)NN=C1CCCCCC1,–,13.5% [at 46.1 µM]
C/C(=N\NC(=O)c1cc(-c2ccncc2)nc2ccccc12)c1ccc(N2CCOCC2)cc1,–,-12.7%
Cc1cccc(OCCOc2ccccc2C=C(C#N)C#N)c1,–,-1.93%
CC(=O)Nc1ccc2nc(NC(=O)c3ccc([N+](=O)[O-])o3)sc2c1,–,1.09%
COc1ccc(NC(=O)N(Cc2cc3ccc(OC)cc3[nH]c2=O)CC2CCCO2)cc1 (centres undefined),–,-0.563%
C=CCNC(=S)N/N=C/c1ccc(C)cc1C,–,7.22% [at 46.1 µM]
COc1cccc(C(=O)c2sc3nc(-c4ccccc4)cc(C(F)(F)F)c3c2N)c1,1.64 µM (active),–
O=C(O)c1ccccc1/C=N/Nc1ccc(S(=O)(=O)N2CCOCC2)cc1[N+](=O)[O-],–,-3.49%
CO/N=C\CC(=O)Nc1ccc(Cl)c(Cl)c1,–,-4.64%
COc1ccc(NC(=O)c2sc3nc4c(cc3c2N)CN(Cc2ccccc2)CC4)c(OC)c1,18.4 µM (active),–
Cc1c(C(=O)C(=O)N2CC=C(c3ccccc3)CC2)c2ccccc2n1C,–,-12.3%
Oc1ccc(C=NNC(=S)Nc2ccc(F)cc2)c(O)c1,–,-14.8% [at 46.1 µM]
Cc1cc(N2CCN(Cc3cn(C)nc3-c3ccccc3F)CC2)cc(C)n1,–,-6.76%
CCOC(=O)/C=c1\s/c(=C\c2ccccc2C)c(=O)n1CC(=O)NCc1ccc2c(c1)OCO2,15.8 µM (active),–
Cc1cc(/C=C2\NC(=S)N(C)C2=O)ccc1N1CCCC1,8.86 µM (active),–
CCCCOc1nc2ccccc2nc1NS(=O)(=O)c1ccc(F)cc1,–,5.52% [at 46.1 µM]
CC(=O)Nc1ccc(C2=CC(=O)C[C@H](c3ccc(Cl)cc3)C2)cc1,18.4 µM (active),–
COc1cc(OC)cc(C(=O)N/N=C/c2ccc(OC)c(COc3ccc4ccccc4c3)c2)c1,–,0.593%
CNCC(O)Cn1c2c(c3ccccc31)CCCC2 (centres undefined),–,-0.603%
Cc1cccc(CSc2nc(-c3cccs3)ccc2C#N)c1,–,-21.7% [at 46.1 µM]
COc1ccc(C(=O)c2sc3nc(-c4ccc(C)cc4)cc(C(F)(F)F)c3c2N)cc1,2.06 µM (active),–

Compound,Potency,"activity, negative = fluorescence increase"
O=C1CC(c2cc(Br)ccc2F)c2cc3c(cc2N1)CCC3 (centres undefined),–,-3.71%
O=C(C(=Cc1ccccc1)CN1CCCCC1)c1ccccc1,–,-0.537%
COc1ccc(/C=N/NC(=O)c2cc3c(OC)ccc(OC)c3[nH]2)cc1O,–,-7.72%
CCCNc1c(F)c(F)c2c(C)c3ccccc3nc2c1F,17.7 µM (active),–
O=C(N/N=C/c1ccc2c(c1)OCO2)c1ccc2c(c1)OCCO2,–,-9.25%
Cc1c(C(=O)Nc2cccnc2)oc2ccc(Br)cc12,–,-3.28%
Cc1ccc(Cn2nnc3c(=O)n(CC(=O)NCc4ccccc4)cnc32)cc1,–,-0.238%
Oc1ccc(-c2nc(-c3ccc(O)c(O)c3)cs2)cc1,–,-6.38%
CN1C(=O)/C(=C\c2ccc(N(C)C)cc2)OC1=S,4.98 µM (active),–
CCN(CC)c1ccc(/C=C2\C(=N)N3N=C(CC(=O)N4CCOCC4)SC3=NC2=O)cc1,0.177 µM (active),–
Cc1ccc(NS(=O)(=O)c2cc([N+](=O)[O-])ccc2N/N=C/c2sc(N3CCOCC3)nc2-c2ccccc2)c(C)c1,0.158 µM (active),–
CCOC(=O)/C(C#N)=C\C=C1C=CN(C)C=C1,8.2 µM (active),–
Cc1ccccc1OCC(=O)NNC(=O)Nc1ccc(Cl)cc1,–,1.15%
CS(=O)(=O)Nc1ccc(C2=NN(S(C)(=O)=O)C(c3ccc4nccnc4c3)C2)cc1 (centres undefined),–,-0.0277% [at 46.1 µM]
CS(=O)(=O)N1N=C(c2ccccc2)CC1c1ccc2c(c1)OCO2 (centres undefined),14 µM (active),–
Cc1ccc2nc(NC(=O)CN(C)S(=O)(=O)c3cccc4nsnc34)sc2c1,–,-2.5%
CN1CCCc2cc(/C=C/c3ccnc4ccccc34)ccc21,5.17 µM (active),–
CCc1ccc(NC(=O)c2sc3nc(C)c(C(=O)Nc4ccc(C)cc4C)c(-c4ccco4)c3c2N)cc1,23.1 µM (active),–
COc1ccc2oc(-c3ccccc3[N+](=O)[O-])cc(=O)c2c1,–,-8.58%
CC[n+]1ccccc1/C=C/c1ccc(N(C)C)cc1,18.4 µM (active),–
CNc1cncc(-c2cc(C)c(O)c(C)c2)n1,–,-3.27%
Cc1nc2c3cc(F)ccc3n(Cc3ccccc3F)c2s1,–,-11.9%
CN1C(=O)N(C)c2ccc(C=O)c3cccc1c23,–,0.629% [at 46.1 µM]
N#CC(=Cc1ccccn1)c1nc(-c2ccc(Cl)cc2)cs1,6.27 µM (active),–
CC(=O)Nc1ccc(NC(=O)C/C(C)=N/NC(N)=S)cc1,–,4.54% [at 46.1 µM]

Compound,Potency,"activity, negative = fluorescence increase"
CC#Cc1cc2c(cc1O)CCC1C2CCC2(C)C(O)CCC12 (centres undefined),–,-0.688%
O=c1c2ccccc2nc(/C=C/c2ccc([N+](=O)[O-])o2)n1CCCO,18.4 µM (active),–
Cc1sc2ncnc(SCC(=O)NC(C)(C)C)c2c1C,–,0.117% [at 46.1 µM]
COc1ccc(OC)c(NC(=O)c2sc3nc(Cc4ccccc4)cc(C(F)(F)F)c3c2N)c1,4.61 µM (active),–
COc1ccc(-c2nc3c4ccccc4ccn3c2Cc2ccsc2)cc1OC,–,3.28%
Cc1nn(-c2ccc(F)cc2)c(Cl)c1/C=C1\C(=O)Nc2ccccc21,–,-7.22%
CCOC(=O)c1sc(NC(=S)NC(=O)c2ccco2)nc1C,–,10.5% [at 46.1 µM]
COc1cc(C(=O)N/N=C/c2ccccn2)cc(OC)c1OC,–,-9.13%
CCCOc1ccccc1C1CC(=O)Nc2cc3c(cc21)OCO3 (centres undefined),–,2.79%
O=C1C(=Cc2ccccc2[N+](=O)[O-])Cc2ccccc21,–,-41.4% [at 46.1 µM]
COc1ccccc1Nc1nnc(SCC2CCCCO2)s1 (centres undefined),–,-0.68%
O=CNc1ccc2c3c(cccc13)-c1ccccc1-2,15.8 µM (active),–
COc1ccc(/C=N/NC(=O)c2cccnc2)cc1CSc1ccccn1,–,2.26%
COc1ccc(O)c(C(=O)c2coc(=N)c(C(=O)Nc3ccc(SC(F)F)cc3)c2)c1,23.1 µM (active),–
CSCC[C@H](NC(=O)[C@H](Cc1ccccc1)n1c(=O)[nH]c2ccccc2c1=O)C(=O)N1CCC[C@@H]1C(=O)O,–,-4.21%
CN(C)c1ccc(/C=C/c2ccnc3ccccc23)cc1N,–,-16% [at 46.1 µM]
CCN(CC)c1ccc2cc(-c3nc(-c4cccs4)no3)c(=O)oc2c1,2.91 µM (active),–
N#Cc1ccc(/C=C\c2nccc3c2[nH]c2ccccc23)cc1,14 µM (active),–
COc1ccc2c(c1)/C(=C\c1cccc(/C=C3/C(=O)Nc4ccc(OC)cc43)n1)C(=O)N2,–,0.897%
C/C(=N\NC(=O)C(C)n1nc(C)c([N+](=O)[O-])c1C)c1ccccc1O (centres undefined),–,-0.134% [at 46.1 µM]
CN1CCN(c2nc3ccccc3nc2NS(=O)(=O)c2ccc(Br)cc2)CC1,–,6.19% [at 46.1 µM]
O=C(c1[nH]c(C(F)(F)F)nc1-c1ccccc1)N1CCN(c2cccc(C(F)(F)F)n2)CC1,–,-6.94%
C/C(=N\Nc1nc(C)cc(-c2ccccc2)n1)c1ccc(F)cc1,–,9.12% [at 46.1 µM]
COc1ccc(NCc2cc3cc4c(cc3n(CC(=O)Nc3cc(C)ccc3C)c2=O)OCCO4)cc1,2.31 µM (active),–
COc1ccc(-c2csc(-c3ccc(O)cc3)n2)cc1,–,0.669%

Compound,Potency,"activity, negative = fluorescence increase"
CC(=O)N/N=C/c1cc(C(C)(C)C)cc(/C=N/NC(C)=O)c1O,23.1 µM (active),–
CC(C)N1CCc2c(sc(NC(=O)c3cc4cc([N+](=O)[O-])ccc4s3)c2C(N)=O)C1,–,-27.5% [at 46.1 µM]
COc1ccc(S(=O)(=O)Nc2cccc(-c3ccc4nncn4n3)c2)cc1F,–,-6.71%
Cc1sc(-c2cc3c([nH]c2=O)CC(c2ccccc2)CC3=O)nc1-c1ccc(Cl)cc1 (centres undefined),20.6 µM (active),–
Cc1cc([N+](=O)[O-])ccc1-c1ccc(/C=N/NC(=O)c2ccc(Br)o2)o1,16.4 µM (active),–
COC(=O)C1CCC(=O)N1C(c1ccc(OC)cc1)c1cc(OC)c(OC)c(OC)c1 (centres undefined),–,-7.8%
S=C(NN=Cc1ccccn1)Nc1ccccn1,–,-1.96% [at 46.1 µM]
CCN(CC)C(=O)Cn1c(=O)n(-c2ccccc2)c(=O)c2c3c(sc21)CCC3,–,11.4% [at 46.1 µM]
O=C(CN1c2ccccc2Sc2ccccc21)NNC(=O)Nc1cccc(Cl)c1,–,-2.17%
COc1ccc2c(c1)c(/C=C/c1cc[n+](C)cc1)cn2C,1.98 µM (active),–
COCCCN(C(C)=O)c1nc(-c2ccc(OC)cc2)cs1,–,-3.78%
NNC(=S)Nc1c(F)cc(F)cc1Br,–,2.31% [at 46.1 µM]
COc1cc(/C=C2/SC(=S)N(CC3CCCO3)C2=O)ccc1O (centres undefined),18.4 µM (active),–
Cc1ccc(/C(C#N)=C\c2ccc(N3CCOCC3)o2)cc1,19.8 µM (active),–
COc1cc(-c2nc3ccc(C)cn3c2NCc2ccccc2)ccc1SC1CCCCC1,–,4.07%
O=C(NCc1cccnc1)c1cccc(NS(=O)(=O)c2ccc(Br)cc2)c1,–,-0.847%
Cc1c(N2C(=O)/C(=C/c3ccc(N(C)C)cc3)N(C)C2=S)c(=O)n(-c2ccccc2)n1C,18.4 µM (active),–
Cn1c(/C=C/c2ccc([N+](=O)[O-])o2)nc2ccccc2c1=O,18.4 µM (active),–
COc1ccc(-c2cc(NC(C)=O)c3ncc(-c4cc(OC)c(OC)c(OC)c4)n3c2)cn1,–,-25.2%
COc1ccc(COn2c(=O)c(C)[n+]([O-])c3ccccc32)cc1OC,–,-5.61%
Cc1ccc(CNC(=O)Cc2ccc(-n3cccc3)cc2)cc1,–,-0.685%
COc1ccc(C(=O)C(C)[n+]2ccc(C)c3ccccc32)cc1[N+](=O)[O-] (centres undefined),–,2.06%
COc1ccc(C2CC(c3ccncc3)=NN2c2ccc(S(N)(=O)=O)cc2)cc1 (centres undefined),10.3 µM (active),–
CCN(CC)c1ccc2c(cc1=O)[C@@H](NC)CCc1cc(OC)c(OC)c(OC)c1-2,–,-19.2%
